Data: PMC7862700, “An all-to-all approach to the identification of sequence-specific readers for epigenetic DNA modifications on cytosine”

Columns and labels:
Experiment in all cases: DAPPL (digital affinity profiling via proximity ligation, sequencing); 10 mM Tris-HCl pH 7.5, 50 mM NaCl, 1 mM DTT, 4% glycerol, room temperature, 30 min; GST-TFs on glutathione beads, 16-mer random dsDNA library, 0.1% formaldehyde crosslink after washing; high values mean tight binding
Details in all cases: protein: recombinant; tags: N-terminal GST; dsDNA, one strand shown
FLI1 = biological target: T1, FLI1 (Homo sapiens, UniProt Q01543 1-452)
T1 sequence: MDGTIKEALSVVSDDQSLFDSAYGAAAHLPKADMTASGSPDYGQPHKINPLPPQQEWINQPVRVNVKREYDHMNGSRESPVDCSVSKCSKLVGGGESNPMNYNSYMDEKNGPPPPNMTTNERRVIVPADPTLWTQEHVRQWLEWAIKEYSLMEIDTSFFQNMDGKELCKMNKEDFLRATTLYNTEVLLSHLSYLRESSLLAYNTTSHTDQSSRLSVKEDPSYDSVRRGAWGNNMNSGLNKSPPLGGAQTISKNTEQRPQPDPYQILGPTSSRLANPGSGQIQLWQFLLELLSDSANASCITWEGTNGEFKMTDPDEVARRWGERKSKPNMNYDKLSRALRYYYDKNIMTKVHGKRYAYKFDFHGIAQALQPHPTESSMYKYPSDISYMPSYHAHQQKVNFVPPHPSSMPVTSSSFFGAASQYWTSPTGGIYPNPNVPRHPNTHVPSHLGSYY
In short: (§1)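 Human transcription factors carrying a GST fusion were produced in yeast, bound to glutathione beads, tagged with DNA barcodes and pooled together with a tag-only sample. Each pool was held with 200 nmole of a random double-stranded 16-mer DNA library in Tris/NaCl/DTT/glycerol buffer for 30 min at room temperature, then washed, crosslinked in 0.1% formaldehyde, proximity-ligated with BsaI/T4 ligase (1 h, 37 °C), PCR-amplified and sequenced on an Illumina NextSeq500. Binding signal is the read frequency of each hexamer for a given factor divided by its frequency in the tag-only sample.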

ELK1 = biological target: T2, ELK1 (Homo sapiens, UniProt P19419 1-428)
T2 sequence: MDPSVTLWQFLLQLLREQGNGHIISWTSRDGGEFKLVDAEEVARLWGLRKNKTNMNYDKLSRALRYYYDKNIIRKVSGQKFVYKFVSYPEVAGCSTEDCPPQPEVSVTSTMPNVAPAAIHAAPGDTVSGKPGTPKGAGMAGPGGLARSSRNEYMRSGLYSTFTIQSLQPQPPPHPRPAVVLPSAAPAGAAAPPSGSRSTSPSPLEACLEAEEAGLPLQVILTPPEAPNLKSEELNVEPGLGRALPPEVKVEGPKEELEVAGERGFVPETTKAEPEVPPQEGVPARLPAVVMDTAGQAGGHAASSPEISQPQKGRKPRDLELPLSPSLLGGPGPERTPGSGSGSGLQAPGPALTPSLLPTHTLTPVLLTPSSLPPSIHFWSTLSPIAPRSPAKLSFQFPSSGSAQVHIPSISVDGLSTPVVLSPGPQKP
In short: as §1

GABPA = biological target: T3, GABPA (Homo sapiens, UniProt Q06546 1-454)
T3 sequence: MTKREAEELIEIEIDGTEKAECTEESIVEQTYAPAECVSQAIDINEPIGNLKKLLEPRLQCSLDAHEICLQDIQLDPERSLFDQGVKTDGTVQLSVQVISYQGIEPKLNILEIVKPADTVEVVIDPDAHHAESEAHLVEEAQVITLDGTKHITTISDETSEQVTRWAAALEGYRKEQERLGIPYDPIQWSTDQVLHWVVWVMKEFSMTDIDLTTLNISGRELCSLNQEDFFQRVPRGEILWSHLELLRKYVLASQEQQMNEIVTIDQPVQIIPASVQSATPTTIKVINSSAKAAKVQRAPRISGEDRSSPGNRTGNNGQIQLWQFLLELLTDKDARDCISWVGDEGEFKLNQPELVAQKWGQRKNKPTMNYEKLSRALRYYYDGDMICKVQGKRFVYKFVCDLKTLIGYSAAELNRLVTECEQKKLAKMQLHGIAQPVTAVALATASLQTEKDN
In short: as §1

ERG = biological target: T4, ERG (Homo sapiens, UniProt P11308 1-479)
T4 sequence: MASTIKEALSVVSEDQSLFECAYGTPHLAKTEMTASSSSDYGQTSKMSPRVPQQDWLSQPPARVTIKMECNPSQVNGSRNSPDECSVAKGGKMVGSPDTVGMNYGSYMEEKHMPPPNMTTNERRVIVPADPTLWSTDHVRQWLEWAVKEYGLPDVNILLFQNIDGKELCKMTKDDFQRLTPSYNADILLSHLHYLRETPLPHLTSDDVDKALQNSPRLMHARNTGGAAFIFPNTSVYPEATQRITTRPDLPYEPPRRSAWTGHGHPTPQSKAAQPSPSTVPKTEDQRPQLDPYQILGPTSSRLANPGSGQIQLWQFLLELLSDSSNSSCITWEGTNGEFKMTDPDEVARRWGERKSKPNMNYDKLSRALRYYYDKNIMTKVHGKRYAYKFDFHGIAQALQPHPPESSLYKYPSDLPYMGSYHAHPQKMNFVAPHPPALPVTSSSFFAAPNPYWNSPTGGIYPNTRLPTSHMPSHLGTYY
In short: as §1

ELF1 = ELF1 (Homo sapiens, UniProt P32519 1-619)
ELF1, sequence (P32519 whole entry): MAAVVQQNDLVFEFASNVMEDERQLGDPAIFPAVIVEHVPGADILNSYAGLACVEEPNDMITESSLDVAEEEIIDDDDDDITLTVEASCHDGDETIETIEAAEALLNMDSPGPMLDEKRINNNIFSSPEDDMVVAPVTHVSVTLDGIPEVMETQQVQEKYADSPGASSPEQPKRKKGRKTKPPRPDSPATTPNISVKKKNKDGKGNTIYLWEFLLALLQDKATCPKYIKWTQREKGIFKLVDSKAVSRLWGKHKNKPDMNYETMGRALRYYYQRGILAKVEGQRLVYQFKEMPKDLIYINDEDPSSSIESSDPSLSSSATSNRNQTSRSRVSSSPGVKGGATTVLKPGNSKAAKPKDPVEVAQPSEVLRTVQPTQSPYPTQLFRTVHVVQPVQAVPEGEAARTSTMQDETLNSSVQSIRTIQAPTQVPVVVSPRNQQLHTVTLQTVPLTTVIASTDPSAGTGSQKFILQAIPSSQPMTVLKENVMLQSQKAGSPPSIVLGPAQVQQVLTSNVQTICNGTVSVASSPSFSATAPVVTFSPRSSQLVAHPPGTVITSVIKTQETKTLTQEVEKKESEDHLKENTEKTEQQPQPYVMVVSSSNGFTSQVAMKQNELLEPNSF
In short: as §1

EHF = biological target: T5, EHF (Homo sapiens, UniProt Q9NZC4 1-300)
T5 sequence: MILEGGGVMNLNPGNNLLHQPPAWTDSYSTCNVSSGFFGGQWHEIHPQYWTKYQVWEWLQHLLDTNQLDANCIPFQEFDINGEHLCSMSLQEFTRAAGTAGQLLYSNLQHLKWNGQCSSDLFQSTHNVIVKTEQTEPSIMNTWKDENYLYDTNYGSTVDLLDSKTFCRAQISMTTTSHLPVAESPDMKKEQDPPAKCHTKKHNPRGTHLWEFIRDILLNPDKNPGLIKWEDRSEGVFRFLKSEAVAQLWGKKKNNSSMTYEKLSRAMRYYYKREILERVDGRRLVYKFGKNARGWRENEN
In short: as §1

SPI1 = SPI1 (Homo sapiens, UniProt P17947 1-270)
In short: as §1

SPIB = SPIB (Homo sapiens, UniProt Q01892 1-262)
SPIB, sequence (Q01892 whole entry): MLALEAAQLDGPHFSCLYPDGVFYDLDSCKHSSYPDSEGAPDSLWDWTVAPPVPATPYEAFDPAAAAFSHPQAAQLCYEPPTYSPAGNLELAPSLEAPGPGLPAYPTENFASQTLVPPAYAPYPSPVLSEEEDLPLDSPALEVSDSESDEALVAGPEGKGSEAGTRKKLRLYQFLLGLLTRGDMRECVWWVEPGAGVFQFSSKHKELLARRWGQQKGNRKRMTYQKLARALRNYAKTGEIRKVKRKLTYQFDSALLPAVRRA
In short: as §1

ELK3 = biological target: T6, ELK3 (Homo sapiens, UniProt P41970 1-407)
T6 sequence: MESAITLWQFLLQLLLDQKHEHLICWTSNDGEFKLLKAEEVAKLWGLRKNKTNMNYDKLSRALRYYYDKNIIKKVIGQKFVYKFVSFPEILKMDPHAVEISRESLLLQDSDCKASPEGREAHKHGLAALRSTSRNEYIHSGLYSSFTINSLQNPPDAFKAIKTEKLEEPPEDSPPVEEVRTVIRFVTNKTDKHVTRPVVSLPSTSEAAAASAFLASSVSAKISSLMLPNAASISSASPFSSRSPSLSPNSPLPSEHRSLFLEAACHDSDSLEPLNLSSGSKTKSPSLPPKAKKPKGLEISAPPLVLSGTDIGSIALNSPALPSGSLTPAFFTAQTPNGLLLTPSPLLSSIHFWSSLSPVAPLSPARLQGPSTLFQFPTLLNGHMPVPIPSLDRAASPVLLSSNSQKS
In short: as §1

## TATCTC
FLI1
  binding signal: 1.19 fold enrichment (6-mer frequency, TF over GST control)
ELK1
  binding signal: 1.32 fold enrichment (6-mer frequency, TF over GST control)
GABPA
  binding signal: 1.39 fold enrichment (6-mer frequency, TF over GST control)
ERG
  binding signal: 1.18 fold enrichment (6-mer frequency, TF over GST control)
ELF1
  binding signal: 1.29 fold enrichment (6-mer frequency, TF over GST control)
EHF
  binding signal: 1.35 fold enrichment (6-mer frequency, TF over GST control)
SPI1
  binding signal: 1.15 fold enrichment (6-mer frequency, TF over GST control)
SPIB
  binding signal: 1.38 fold enrichment (6-mer frequency, TF over GST control)
ELK3
  binding signal: 1.25 fold enrichment (6-mer frequency, TF over GST control)

## CTACTC
FLI1
  binding signal: 1.42 fold enrichment (6-mer frequency, TF over GST control)
ELK1
  binding signal: 1.36 fold enrichment (6-mer frequency, TF over GST control)
GABPA
  binding signal: 1.51 fold enrichment (6-mer frequency, TF over GST control)
ERG
  binding signal: 1.38 fold enrichment (6-mer frequency, TF over GST control)
ELF1
  binding signal: 1.44 fold enrichment (6-mer frequency, TF over GST control)
EHF
  binding signal: 1.38 fold enrichment (6-mer frequency, TF over GST control)
SPI1
  binding signal: 1.47 fold enrichment (6-mer frequency, TF over GST control)
SPIB
  binding signal: 1.59 fold enrichment (6-mer frequency, TF over GST control)
ELK3
  binding signal: 1.46 fold enrichment (6-mer frequency, TF over GST control)

## GTATCT
FLI1
  binding signal: 1.23 fold enrichment (6-mer frequency, TF over GST control)
ELK1
  binding signal: 1.19 fold enrichment (6-mer frequency, TF over GST control)
GABPA
  binding signal: 1.17 fold enrichment (6-mer frequency, TF over GST control)
ERG
  binding signal: 1.14 fold enrichment (6-mer frequency, TF over GST control)
ELF1
  binding signal: 1.18 fold enrichment (6-mer frequency, TF over GST control)
EHF
  binding signal: 1.09 fold enrichment (6-mer frequency, TF over GST control)
SPI1
  binding signal: 1.1 fold enrichment (6-mer frequency, TF over GST control)
SPIB
  binding signal: 1.25 fold enrichment (6-mer frequency, TF over GST control)
ELK3
  binding signal: 1.09 fold enrichment (6-mer frequency, TF over GST control)

## CCTACG
FLI1
  binding signal: 1.34 fold enrichment (6-mer frequency, TF over GST control)
ELK1
  binding signal: 1.41 fold enrichment (6-mer frequency, TF over GST control)
GABPA
  binding signal: 1.39 fold enrichment (6-mer frequency, TF over GST control)
ERG
  binding signal: 1.33 fold enrichment (6-mer frequency, TF over GST control)
ELF1
  binding signal: 1.32 fold enrichment (6-mer frequency, TF over GST control)
EHF
  binding signal: 1.35 fold enrichment (6-mer frequency, TF over GST control)
SPI1
  binding signal: 1.25 fold enrichment (6-mer frequency, TF over GST control)
SPIB
  binding signal: 1.32 fold enrichment (6-mer frequency, TF over GST control)
ELK3
  binding signal: 1.68 fold enrichment (6-mer frequency, TF over GST control)

## CGCTTC
FLI1
  binding signal: 1.94 fold enrichment (6-mer frequency, TF over GST control)
ELK1
  binding signal: 2.2 fold enrichment (6-mer frequency, TF over GST control)
GABPA
  binding signal: 1.99 fold enrichment (6-mer frequency, TF over GST control)
ERG
  binding signal: 2.07 fold enrichment (6-mer frequency, TF over GST control)
ELF1
  binding signal: 2.04 fold enrichment (6-mer frequency, TF over GST control)
EHF
  binding signal: 2.16 fold enrichment (6-mer frequency, TF over GST control)
SPI1
  binding signal: 2 fold enrichment (6-mer frequency, TF over GST control)
SPIB
  binding signal: 2.05 fold enrichment (6-mer frequency, TF over GST control)
ELK3
  binding signal: 2.29 fold enrichment (6-mer frequency, TF over GST control)

## AATGGT
FLI1
  binding signal: 1.52 fold enrichment (6-mer frequency, TF over GST control)
ELK1
  binding signal: 1.38 fold enrichment (6-mer frequency, TF over GST control)
GABPA
  binding signal: 1.36 fold enrichment (6-mer frequency, TF over GST control)
ERG
  binding signal: 1.42 fold enrichment (6-mer frequency, TF over GST control)
ELF1
  binding signal: 1.42 fold enrichment (6-mer frequency, TF over GST control)
EHF
  binding signal: 1.4 fold enrichment (6-mer frequency, TF over GST control)
SPI1
  binding signal: 1.43 fold enrichment (6-mer frequency, TF over GST control)
SPIB
  binding signal: 1.52 fold enrichment (6-mer frequency, TF over GST control)
ELK3
  binding signal: 1.41 fold enrichment (6-mer frequency, TF over GST control)

## CCTGAC
FLI1
  binding signal: 1.49 fold enrichment (6-mer frequency, TF over GST control)
ELK1
  binding signal: 1.57 fold enrichment (6-mer frequency, TF over GST control)
GABPA
  binding signal: 1.49 fold enrichment (6-mer frequency, TF over GST control)
ERG
  binding signal: 1.48 fold enrichment (6-mer frequency, TF over GST control)
ELF1
  binding signal: 1.46 fold enrichment (6-mer frequency, TF over GST control)
EHF
  binding signal: 1.58 fold enrichment (6-mer frequency, TF over GST control)
SPI1
  binding signal: 1.44 fold enrichment (6-mer frequency, TF over GST control)
SPIB
  binding signal: 1.46 fold enrichment (6-mer frequency, TF over GST control)
ELK3
  binding signal: 1.56 fold enrichment (6-mer frequency, TF over GST control)

## ATGTCT
FLI1
  binding signal: 1.21 fold enrichment (6-mer frequency, TF over GST control)
ELK1
  binding signal: 1.28 fold enrichment (6-mer frequency, TF over GST control)
GABPA
  binding signal: 1.36 fold enrichment (6-mer frequency, TF over GST control)
ERG
  binding signal: 1.22 fold enrichment (6-mer frequency, TF over GST control)
ELF1
  binding signal: 1.29 fold enrichment (6-mer frequency, TF over GST control)
EHF
  binding signal: 1.13 fold enrichment (6-mer frequency, TF over GST control)
SPI1
  binding signal: 1.32 fold enrichment (6-mer frequency, TF over GST control)
SPIB
  binding signal: 1.3 fold enrichment (6-mer frequency, TF over GST control)
ELK3
  binding signal: 1.18 fold enrichment (6-mer frequency, TF over GST control)
